Compound activity deposited in PubChem by The Scripps Research Institute Molecular Screening Center.
Most compounds without a hit are left out; they make up all but 3.4% or so of the library.
GPR151 activ: activators of human GPR151 | 650,000 tested, 1% active | PathHunter beta-arrestin GPR151 cells, luminescence | AID 1508602 | Q8TDV0 | activation, % at 11.2 µM; in the data active = activation above about 4.9%
Target sequence (Q8TDV0 whole entry, looked up): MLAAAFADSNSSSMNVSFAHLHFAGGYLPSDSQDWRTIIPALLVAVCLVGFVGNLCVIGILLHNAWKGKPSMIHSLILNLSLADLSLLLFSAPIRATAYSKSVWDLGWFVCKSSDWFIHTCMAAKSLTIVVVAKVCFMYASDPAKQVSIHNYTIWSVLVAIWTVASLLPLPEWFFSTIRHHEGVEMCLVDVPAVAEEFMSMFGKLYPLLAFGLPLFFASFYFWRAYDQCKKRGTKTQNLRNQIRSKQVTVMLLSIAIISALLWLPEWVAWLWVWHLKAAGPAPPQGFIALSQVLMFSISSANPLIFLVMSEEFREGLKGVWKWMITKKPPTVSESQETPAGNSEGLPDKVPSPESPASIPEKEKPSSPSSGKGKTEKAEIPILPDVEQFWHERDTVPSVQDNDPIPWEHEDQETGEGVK
MITF inh: inhibitors of human MITF | AlphaScreen MITF homodimerization, bead proximity signal | inhibition, % at 2.6 µM | 650,000 tested, 0.91% active | AID 1259374; in the data active = inhibition above about 50%
FBW7 act: activators of human E3 ligase FBW7. Q969H0. AlphaScreen FBW7–phospho-cyclin E peptide binding, activator screen. normalized activity (activation), % at 26.1 µM. 650,000 tested, 0.13% active. AID 1259310; in the data active = normalized activity above about 1.9%;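 also: purified mutant Fbw7 with reduced substrate affinity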
TEAD-YAP block: TEAD-YAP interaction inhibition; HEK-TIYL cells, TEAD-Gal4/YAP UAS-luciferase luminescence; inhibition, % at 9.12 µM; 640,000 tested, 1.4% active; AID 1259422; in the data active = inhibition above about 32%
Each line names hits and unclear results; the compound was inactive in the other large screens.

O=C(CCCl)Nc1nc2c(s1)CCc1ccccc1-2	TEAD-YAP block 35
OCCNc1nc(-c2ccccc2)nc2c1ncn2-c1ccsc1	TEAD-YAP block 42
COc1ccccc1-n1c(SCC(=O)Nc2ccc(F)cc2)nnc1-c1ccncc1	none
O=C(Nc1cccc(O)c1)c1cc(-c2ccco2)nc2ccccc12	none
Cc1ccc(-c2csc(NC(=O)c3ccc(S(=O)(=O)N4CCc5ccccc5C4)cc3)n2)o1	TEAD-YAP block 44.5
CCOc1ccc(Br)cc1C1C2=C(CCCC2=O)N(CC(=O)O)C2=C1C(=O)CCC2	FBW7 act 1.9
O=c1[nH]c(CN2CCOCC2)nc2scc(-c3cccs3)c12	none
COc1cc(Br)cc(/C=N/NC(=O)c2ccncc2)c1O	MITF inh 91.0, TEAD-YAP block 87.3
Cc1cc(/C=N/Nc2ncnc(N)c2[N+](=O)[O-])c(C)n1-c1ccccc1	TEAD-YAP block 83
CCC(Sc1nc2ccccc2c(=O)n1NC(=O)c1ccc(OC)cc1)C(=O)NCc1cccnc1 (centres undefined)	TEAD-YAP block 79
CCc1cc(I)ccc1NC(=S)NC(C)=O	none
COc1ccc(CNCc2cc(OC)c(OC)c(OC)c2)cc1C	MITF inh 51
CC(=O)c1c(C)[nH]c(C(=O)CSc2nnnn2-c2cccc(C)c2)c1C	TEAD-YAP block 33
O=C(CCC(=O)N(CC(=O)NC1CCCCC1)Cc1ccco1)Nc1ccccn1	none
Cc1cc(Br)c2c(c1)C(O)(N1CCOCC1)C(=O)N2 (centres undefined)	none
Cc1cccc(OCCCCN2CCNCC2)c1	none
Cc1cccc(N2CCN(C(=O)c3cc(S(=O)(=O)N4CCCC4)cn3C)CC2)c1C	TEAD-YAP block 58
O=C(Nc1nc(CCN2C(=O)c3ccccc3C2=O)cs1)c1cccs1	none
CCCCC(=O)NC(c1ccccc1OC)c1cc([N+](=O)[O-])c2cccnc2c1O (centres undefined)	MITF inh 51
COc1ccc(N=C2O/C(=C\c3sc(=S)n(CC4CCCO4)c3O)N=C2C#N)cc1 (centres undefined)	MITF inh 52
OCCNc1nc(N2CCN(c3ccccn3)CC2)nc2c1ncn2-c1ccccc1	TEAD-YAP block 42
C=CCc1ccccc1OCC(O)Cn1c(C)nc2ccccc21 (centres undefined)	TEAD-YAP block 40
COc1cccc(N2CCN(C(=O)c3[nH]c(C)c(C(C)=O)c3C)CC2)c1	TEAD-YAP block 40
C=CCn1c(SCC(=O)Nc2ccccc2C(F)(F)F)nnc1-c1ccco1	none
CC(=O)Nc1cccc(NC(=O)c2ccc(Br)cc2)c1	none
CC(C)(C)CC(C)(C)c1ccc(OCCOCC[N+](C)(C)Cc2ccccc2)cc1	TEAD-YAP block 54
CCCOc1ccc(N/C(N)=N/c2nc(C)cc(C)n2)cc1	TEAD-YAP block 35
CCn1c2ccccc2c2cc(CN3CCN(Cc4ccc(OC)c(OC)c4OC)CC3)ccc21	none
COC(=O)c1ccc(CSc2nccc(=O)[nH]2)cc1	none
c1cncc(CNc2nc(Nc3cnccn3)nc3c2ncn3-c2ccsc2)c1	TEAD-YAP block 59
CCOC(=O)c1c(NC(=O)c2sc3nc(N)c(C#N)cc3c2N)sc2c1CCC2	none
O=C(Cn1[nH]c(=O)c2ccccc2c1=O)NCc1cccnc1	none
O=C(NCCO)c1ccnc(N2CCN(c3ccccn3)CC2)c1	none
COc1ccccc1Nc1nc(-c2ccc(OC)c(OC)c2)nc2ccccc12	none
COc1cc(Nc2nc(NCCOc3ccccc3)c3ncn(Cc4ccc(C(F)(F)F)cc4)c3n2)cc(OC)c1OC	none
COc1ccc(C(=O)N2CCN(Cc3ccc(Br)cc3)CC2)cc1	none
O=C(O)c1ccc2c(c1)C1C=CCC1C(c1cccc3ccccc13)N2 (centres undefined)	TEAD-YAP block 49
O=C(Nc1ccc(Oc2ccc(NC(=O)c3ccc(F)cc3)cc2)cc1)c1ccc(F)cc1	none
Cc1ccccc1NC(=O)c1sc(NC(=O)/C=C/c2ccccc2)nc1C	TEAD-YAP block 49
C=CCNC(=S)N/N=C/c1ccc(C(F)(F)F)cc1	TEAD-YAP block 44
Cc1cnc(CNC(=O)c2ccc3cncc(-c4ccccc4)c3n2)cn1	TEAD-YAP block 63
CCS(=O)(=O)N1CCN(Cc2cc(OC)ccc2OC)CC1	none
CC(=O)c1ccc(C(=O)NCCOc2ccccc2)cc1	TEAD-YAP block 68
O=C(c1ccccc1)c1ccc2nc(-c3ccc(NC(=O)c4ccccc4Cl)cc3)[nH]c2c1	none
CCOc1cccc(/C=N/NC(=O)c2cc(-c3cccc([N+](=O)[O-])c3)n[nH]2)c1O	TEAD-YAP block 60
COc1ccc(CCNC(=O)CNC(=O)c2nn(-c3ccc(OC)c(OC)c3)c(=O)c3ccccc23)cc1OC	TEAD-YAP block 39.6
CCN(Cc1ccccc1)c1ccc(/C=N/N2CCN(C)CC2)cc1	none
Nc1c(C(=O)NCc2ccc(F)cc2)nnn1Cc1ccc(Br)cc1F	none
CCOC(=O)/C(C#N)=C/Nc1ccccc1NS(=O)(=O)c1cccc(C(C)=O)c1	none
CCCCNC(=O)c1cc(S(=O)(=O)N2CCOCC2)ccc1F	none
COc1ccccc1CN1CCC(C(=O)N2CCCC2)CC1	none
S=C(c1cn(CCOc2ccccc2)c2ccccc12)N1CCCC1	none
O=C(OCCN1CCOCC1)c1cc2ccccc2o1	none
CCCCCC1(C)NC(=S)N(c2ccc(Cl)cc2)N1 (centres undefined)	none
NC(=O)c1ncccc1Nc1ccnc(Nc2ccc(N3CCOCC3)cc2)c1	TEAD-YAP block 49
COc1ccc(N=C2NC(=O)/C(=C/c3c(OC)ccc4ccccc34)S2)cc1	TEAD-YAP block 36
CCCOCCOC(=O)c1[nH]c2c(c1C)C(=O)CC(c1ccccc1)C2 (centres undefined)	TEAD-YAP block 43
COC(=O)C(CCSC)NC(=O)CCC1(Cc2ccccc2)CCC(=O)N1 (centres undefined)	none
COc1ccc(C(=O)Nn2c(SCC(=O)NCc3ccco3)nc3ccccc3c2=O)cc1	TEAD-YAP block 75
C=CCOc1ccc(/C=C2\SC(=S)NC2=O)cc1OCC	none
O=c1[nH]c(SCc2ccccc2)nc2c1C1(CCCCC1)Cc1ccccc1-2	none
CC1CCC(C(C)C)C(OC(=O)Cn2c(-c3ccccc3)[n+](C)c3ccccc32)C1 (centres undefined)	TEAD-YAP block 83
Cc1ccc(-n2ncc3c(N4CCCC4)ncnc32)cc1	TEAD-YAP block 48.0
Cn1nnnc1SCc1cnc(-c2ccccc2)s1	none
N#Cc1cc2cc3c(cc2nc1SCC(=O)Nc1ccccc1)OCCO3	none
COc1cccc2c1OCCCN(C(=O)Cn1cc(NC(=O)c3ccccn3)cn1)C2	none
COC(=O)c1ccc([C@@H]2Nc3ccc(C(=O)O)cc3[C@@H]3C=CC[C@@H]32)cc1	MITF inh 73
